In PubChem BioAssay (Tox21) one finds Potency, outcome and max activation data, which are given here for 8 molecules.

Test [1] can be described thus: qHTS assay to identify small molecule agonists of the estrogen receptor alpha (ER-alpha) signaling pathway in the presence of an antagonist - cell viability counter screen (AID 1259386).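 Note: series mostly up to about 92 µM; cells exposed to compounds for 22 h at 37 °C before the viability read; nearly all actives have a fitted effect of over 30% in size.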 The gist of the method: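 Cytotoxicity was measured in parallel with the ERE-luciferase agonist screen, in the same wells. The cells were VM7Luc4E2, which endogenously express ER-alpha, and treatment was with compounds plus 10.0nM ICI-182,780 for 22hr.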

The target of test [2] is Progesterone receptor (Homo sapiens) (UniProt P06401). As to the kind of experiment: qHTS assay to identify small molecule agonists of the progesterone receptor (PR) signaling pathway (AID 1346784; calls by dose curve; note: nearly all actives have a fitted effect of over 30% in size). The gist of the method:
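Fluorescence from LiveBLAzer B/G FRET substrate cleavage (2 hr, RT) reported PR activation in PR-UAS-bla HEK 293T cells treated 16 hr at 37C/5% CO2 with compounds; medium contained 2% charcoal-stripped FBS.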

Test [3] in a line: qHTS assay to identify small molecule antagonists of the TGF-beta/Smad signaling pathway - cell viability counter screen (AID 1346824). Note: nearly all actives have a fitted effect of over 50% in size. The gist of the method: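 SBE-bla HEK 293T cells, incubated overnight, then compound plus 0.25 ng/mL TGF-beta1 (stock added) for 5 hr at 37 C. Viability was read in the same wells by CellTiter-Glo luminescence after 30 min at room temperature.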

Test [4] is described as follows: qHTS assay to identify small molecule agonists of the TGF-beta/Smad signaling pathway - cell viability counter screen (AID 1346829). Note: top concentration of the series differs between compounds; nearly all actives have a fitted effect of over 45% in size. In outline: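 Same-well cytotoxicity: CellTiter-Glo added after the 2 hr room-temperature beta-lactamase substrate step, luminescence measured 30 min later; cells had 5 hr of compound at 37 C.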
Test [5] can be described thus: qHTS assay to identify small molecule agonists of the TGF-beta/Smad signaling pathway (AID 1346859; active = well fitted activation curve with a large enough effect in the signal ratio in the repeat runs, not every such curve was filed as active; the % refers to the signal ratio; note: series mostly up to about 77 µM). The gist of the method:
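After overnight seeding, SBE-bla HEK 293T cells are dosed with compounds in DMSO and kept 5 hr at 37 C, 5% CO2. LiveBLAzer-type FRET substrate is then applied for 2 hr at room temperature.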

Test [6] concerns the target Thyrotropin-releasing hormone receptor (Homo sapiens) (UniProt P34981). In words: qHTS assay to identify small molecule antagonists of the thyrotropin-releasing hormone receptor (TRHR) signaling pathway (AID 1346877; active = well fitted inhibition curve with a large enough effect in the repeat runs, not every such curve was filed as active; note: series mostly up to about 51 µM). The gist of the method: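 Antagonism is measured as suppression of the calcium response to 1 nM TRH in TRHR-HEK293 cells that have been dye-loaded for 2 h at 37 °C after overnight plating. Each compound is tested at 15 concentrations in triplicate.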

The target is the same in test [7]. As to the kind of experiment: qHTS assay to identify small molecule agonists of the thyrotropin-releasing hormone receptor (TRHR) signaling pathway (AID 1346891; calls by dose curve;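 note: HEK293 cells expressing TRHR with calcium dye readout; series mostly up to about 58 µM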). The gist of the method:
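Compounds were tested as agonists at 15 concentrations, in triplicate, on TRHR-Hek293 cells; calcium-sensitive dye fluorescence was recorded for 3 min following addition.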

Test [8] in a line: Caspase-3/7 induction in HepG2 cells by small molecules, qHTS assay (AID 1346978). Note: nearly all actives have a fitted effect of over 15% in size. The gist of the method: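 Wild-type HepG2 cells, 2,000/well, settled 5 hr at 37 C and 5% CO2, then compound-treated for 17 hr; caspase-3/7 activity read by luminescent Caspase-Glo 3/7 after 30 min at room temperature.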
A short description of test [9]: Caspase-3/7 induction in CHO-K1 cells by small molecules, qHTS assay (AID 1346980). Note: nearly all actives have a fitted effect of over 15% in size. In outline:
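Wild-type CHO-K1 cells exposed to compounds for 17hr at 37 C, 5% CO2. Caspase-3/7 activity then measured by Caspase-Glo 3/7 luminescence after 30min at room temperature.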

Test [10] is described as follows: Caspase-3/7 induction in HepG2 cells by small molecules, qHTS cell viability counter screen (AID 1346981). Note: nearly all actives have a fitted effect of over 30% in size. Note: potency is the fitted concentration of half-maximal effect. The gist of the method: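 Cell viability is measured as a cytotoxicity counter screen alongside the Caspase-Glo 3/7 readout in identical wells. Wild-type HepG2 cells are treated with test compounds for 16 hr at 37 C before CellTiter-Fluor addition and a 1-hr incubation.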

Test [11] concerns the target Nuclear receptor subfamily 1 group I member 2 (Rattus norvegicus) (UniProt Q9R1A7). In words: Rat pregnane X receptor (rPXR) activation by small molecules, qHTS assay (AID 1346983). Note: nearly all actives have a fitted effect of over 20% in size. Particulars: rPXR luciferase reporter cells, One-Glo luminescence, 24 h; max activation: hits give high values. The gist of the method: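 Cell-based rPXR activation assay: rPXR cells, 2,000 per well, rested 5hr at 37 C, then exposed to compounds in DMSO for 24 hr at 37 C. Luciferase activity read by One-Glo luminescence after 30 min at room temperature.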

The target in test [12] is Nuclear receptor subfamily 1 group I member 2 (Homo sapiens) (UniProt O75469). In words: CYP3A4 induction through human pregnane X receptor (PXR) by small molecules, qHTS assay (AID 1346984). Note: nearly all actives have a fitted effect of over 40% in size. In outline: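 Quantitative HTS in DPX-2 cells, i.e. HepG2 transfected with PXR response element and CYP3A4-promoter luciferase. Compounds in DMSO incubated 24hr at 37C; then P450-Glo CYP3A4 substrate, 3uM final, 3hr; One-Glo luminescence.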

The target in test [13] is Cytochrome P450 2D6 (Homo sapiens) (UniProt P10635). In words: Cytochrome P450 Family 2 Subfamily D Member 6 (CYP2D6) small molecule antagonists: luciferase reporter qHTS assay (AID 1671196). Note: nearly all actives have a fitted effect of over 50% in size. Note: potency is the fitted concentration of half-maximal effect. In outline: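 Enzyme and proluciferin substrate were first combined with test chemical for 10 min at room temperature. Adding NADPH regeneration solution started a 1 h reaction, stopped with luciferin detection reagent and read by luminescence 20 min later.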

Test [14] is described as follows: qHTS assay to identify small molecule agonists of the progesterone receptor (PR) signaling pathway - cell viability counter screen (AID 1346799; calls by dose curve; note: nearly all actives have a fitted effect of over 45% in size). In outline: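 In parallel with the beta-lactamase readout, cytotoxicity toward PR-UAS-bla HEK293T cells was measured by CellTiter-Glo luminescence following 16 hr compound incubation in 2% charcoal-stripped FBS medium.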

Test [15] in a line: qHTS assay to identify small molecule antagonists of the progesterone receptor (PR) signaling pathway - cell viability counter screen (AID 1346798). Note: series mostly up to about 92 µM; nearly all actives have a fitted effect of over 50% in size. In outline: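 CellTiter-Glo luminescence; PR-UAS-bla HEK293T, 3,000 cells/well; compound + R5020, 16 hr, 37C/5% CO2; 30 min RT before read.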
Test [16] can be described thus: Caspase-3/7 induction in CHO-K1 cells by small molecules, qHTS cell viability counter screen (AID 1346979). Note: nearly all actives have a fitted effect of over 35% in size. The gist of the method:
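Viability readout by fluorescence (CellTiter-Fluor) on wild-type CHO-K1 cells exposed for 16hr at 37C and 5% CO2 to compounds delivered in DMSO; reagent incubated 1hr before reading.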

The target in test [17] is Nuclear receptor subfamily 1 group I member 2 (Homo sapiens) (UniProt O75469). As to the kind of experiment: Human pregnane X receptor (PXR) small molecule agonists, qHTS assay (AID 1346982). Note: nearly all actives have a fitted effect of over 35% in size. Note: potency is the fitted concentration of half-maximal effect. The gist of the method:
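Cells: HepG2 stably carrying PXR-Luc. Medium held 5% charcoal-stripped FBS. Compounds in DMSO added after 5 hr plating, incubated 24 hr, then luminescence quantified with ONE-Glo.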

Test [18] shares this target. In words: Human pregnane X receptor (PXR) activation by small molecules, qHTS assay (AID 1346985). Note: nearly all actives have a fitted effect of over 40% in size. The gist of the method: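 DPX-2 cells (HepG2 co-transfected with a PXR response element and a CYP3A4-promoter luciferase construct) were seeded at 2,000 per well, rested 5 hr at 37C, then exposed to DMSO-dissolved compounds for 24 hr. Activation was read as luciferase luminescence.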

Test [19] in a line: Human pregnane X receptor (PXR) small molecule agonists, qHTS cell viability counter screen (AID 1346977). Note: nearly all actives have a fitted effect of over 50% in size. In outline:
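Viability counter screen: CellTiter-Fluor signal in PXR-Luc HepG2 cells, 24hr compound exposure, 37C, 5% CO2.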

The target in test [20] is Progesterone receptor (Homo sapiens) (UniProt P06401). In words: qHTS assay to identify small molecule antagonists of the progesterone receptor (PR) signaling pathway (AID 1346795; active = well fitted inhibition curve with a large enough effect in the signal ratio in the repeat runs, not every such curve was filed as active; the % refers to the signal ratio). The gist of the method:
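Fluorescence intensity measured 2 hr after adding beta-lactamase FRET substrate to PR-UAS-bla HEK293T cells that had been co-treated 16 hr with compound and 1 nM R5020 (final concentration) in 2% charcoal-stripped FBS.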

Molecules are shown by their SMILES. A number with no mark means an inactive call. Records with an inconclusive call do not appear. Active and inactive are the calls of the source. Unless noted, calls come from the whole dose curve; as a rule, active = well fitted curve in the direction sought with a large enough effect in the repeat runs; inconclusive = weak or mixed curves; inactive = no such curve, though single readings can be large; an effect the other way counts as inactive or inconclusive.
% is set by controls: 0 for no effect and ±100 for the full control effect.

Chain of Cytochrome P450 2D6 (Homo sapiens) (P10635 whole entry, looked up): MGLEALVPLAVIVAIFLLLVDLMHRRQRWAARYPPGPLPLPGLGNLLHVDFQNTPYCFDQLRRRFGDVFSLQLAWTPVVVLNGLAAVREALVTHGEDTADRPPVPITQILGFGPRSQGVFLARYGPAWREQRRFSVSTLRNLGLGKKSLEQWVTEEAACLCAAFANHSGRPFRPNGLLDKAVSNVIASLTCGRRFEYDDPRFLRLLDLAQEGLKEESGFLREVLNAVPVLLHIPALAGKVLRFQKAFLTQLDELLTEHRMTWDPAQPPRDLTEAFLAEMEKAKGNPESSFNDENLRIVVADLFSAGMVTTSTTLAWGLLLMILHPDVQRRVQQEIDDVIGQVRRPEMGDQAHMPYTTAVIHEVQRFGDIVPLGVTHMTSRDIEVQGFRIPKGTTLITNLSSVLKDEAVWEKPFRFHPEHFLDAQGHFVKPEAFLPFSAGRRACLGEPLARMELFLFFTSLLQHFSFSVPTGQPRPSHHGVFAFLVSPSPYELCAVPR
Chain of Nuclear receptor subfamily 1 group I member 2 (Homo sapiens) (O75469 whole entry, looked up): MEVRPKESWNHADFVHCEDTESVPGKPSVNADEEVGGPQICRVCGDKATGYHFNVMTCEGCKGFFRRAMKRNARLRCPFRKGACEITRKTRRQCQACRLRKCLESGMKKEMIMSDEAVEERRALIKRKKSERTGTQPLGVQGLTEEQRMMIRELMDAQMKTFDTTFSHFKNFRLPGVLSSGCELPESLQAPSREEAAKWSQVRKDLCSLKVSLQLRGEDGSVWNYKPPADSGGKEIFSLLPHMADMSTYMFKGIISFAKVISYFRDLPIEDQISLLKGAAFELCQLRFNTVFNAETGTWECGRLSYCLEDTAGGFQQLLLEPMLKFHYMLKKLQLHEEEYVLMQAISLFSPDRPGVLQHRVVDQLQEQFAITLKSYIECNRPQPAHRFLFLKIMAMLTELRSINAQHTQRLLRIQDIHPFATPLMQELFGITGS
Chain of Thyrotropin-releasing hormone receptor (Homo sapiens) (P34981 whole entry, looked up): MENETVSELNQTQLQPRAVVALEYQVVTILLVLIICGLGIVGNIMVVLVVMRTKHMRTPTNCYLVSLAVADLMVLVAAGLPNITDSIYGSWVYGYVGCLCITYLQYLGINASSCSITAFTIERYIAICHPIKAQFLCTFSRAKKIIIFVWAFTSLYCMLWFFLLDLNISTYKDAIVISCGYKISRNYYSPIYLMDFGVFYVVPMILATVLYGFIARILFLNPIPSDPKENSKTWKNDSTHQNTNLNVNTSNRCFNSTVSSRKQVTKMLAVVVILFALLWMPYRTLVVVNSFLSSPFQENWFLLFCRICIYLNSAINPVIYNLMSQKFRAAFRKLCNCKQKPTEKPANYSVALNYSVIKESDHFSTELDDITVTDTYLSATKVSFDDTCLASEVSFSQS
Chain of Progesterone receptor (Homo sapiens) (P06401 whole entry, looked up): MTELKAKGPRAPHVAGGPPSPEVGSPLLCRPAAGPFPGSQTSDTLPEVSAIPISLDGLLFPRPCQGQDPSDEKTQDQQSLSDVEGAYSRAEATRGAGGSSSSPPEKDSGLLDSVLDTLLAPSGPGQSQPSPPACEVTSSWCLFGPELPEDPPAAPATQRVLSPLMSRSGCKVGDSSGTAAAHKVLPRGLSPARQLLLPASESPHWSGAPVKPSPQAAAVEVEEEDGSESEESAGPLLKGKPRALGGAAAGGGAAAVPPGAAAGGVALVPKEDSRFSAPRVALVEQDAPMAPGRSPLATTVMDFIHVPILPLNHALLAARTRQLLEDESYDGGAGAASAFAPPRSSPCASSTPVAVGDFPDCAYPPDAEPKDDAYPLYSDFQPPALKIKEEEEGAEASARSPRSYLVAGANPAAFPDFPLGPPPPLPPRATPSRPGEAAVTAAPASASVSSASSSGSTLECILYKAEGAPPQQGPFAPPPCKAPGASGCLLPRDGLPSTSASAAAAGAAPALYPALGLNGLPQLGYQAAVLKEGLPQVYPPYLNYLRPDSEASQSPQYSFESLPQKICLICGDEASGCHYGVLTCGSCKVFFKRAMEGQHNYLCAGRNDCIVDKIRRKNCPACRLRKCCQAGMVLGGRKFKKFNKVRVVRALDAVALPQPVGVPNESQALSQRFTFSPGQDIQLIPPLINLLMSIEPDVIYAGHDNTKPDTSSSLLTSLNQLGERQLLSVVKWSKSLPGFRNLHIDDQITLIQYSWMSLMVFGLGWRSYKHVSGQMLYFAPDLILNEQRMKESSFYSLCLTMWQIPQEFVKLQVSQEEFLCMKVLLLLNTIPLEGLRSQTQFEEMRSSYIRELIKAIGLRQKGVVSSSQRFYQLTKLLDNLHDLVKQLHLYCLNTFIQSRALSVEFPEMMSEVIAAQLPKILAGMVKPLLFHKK
Chain of Nuclear receptor subfamily 1 group I member 2 (Rattus norvegicus) (Q9R1A7 whole entry, looked up): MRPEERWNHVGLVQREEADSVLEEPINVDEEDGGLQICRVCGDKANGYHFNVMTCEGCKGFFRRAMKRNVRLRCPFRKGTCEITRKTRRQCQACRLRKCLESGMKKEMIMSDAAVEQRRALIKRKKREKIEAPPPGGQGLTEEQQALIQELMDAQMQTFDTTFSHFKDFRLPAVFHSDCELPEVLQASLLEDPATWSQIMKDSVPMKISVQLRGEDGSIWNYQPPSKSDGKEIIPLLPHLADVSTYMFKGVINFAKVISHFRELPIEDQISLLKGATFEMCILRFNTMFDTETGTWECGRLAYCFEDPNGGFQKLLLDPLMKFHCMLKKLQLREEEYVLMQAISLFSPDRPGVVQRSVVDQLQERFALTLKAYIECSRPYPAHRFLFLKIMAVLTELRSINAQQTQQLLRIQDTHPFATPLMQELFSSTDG

With `CC(C)C[C@H]1C(=O)N2CCC[C@H]2[C@]2(O)O[C@](NC(=O)[C@@H]3C=C4c5cccc6[nH]c(Br)c(c56)C[C@H]4N(C)C3)(C(C)C)C(=O)N12`, the Potency entry in [1], in test [2], in [3], in test [5], in [7] and in [8] was “inactive” each time. The Potency result in test [9], in test [12] and in test [13] was “inactive” throughout. Also, the result in test [4] and in test [6] was inactive. Also, the Potency in test [10] was 16.4 µM (active). Besides, the max activation in test [11] is 0.513%.

Turning to `CN(C)CCN(Cc1ccc(Cl)cc1)c1ccccn1`, the Potency result in test [1], in [2], in test [14], in test [3], in test [5] and in test [7] was “inactive” each time. Besides, the Potency result in test [8], in test [9] and in test [10] was “inactive” in each case. Besides, the molecule was classed as inactive in [6]. Besides, the Potency in test [13] is 0.275 µM (active).

As to `O=C(CS)Nc1ccccc1`, the Potency result in test [1], in test [2], in test [15], in [14], in [3] and in [5] was “inactive” in each case. For the same molecule, the Potency result in [7], in [8], in [16], in [9], in test [10] and in test [17] was “inactive” each time. Further, the Potency result in test [13] was “inactive”. The outcome in test [6] was inactive.

On to `CCOC(=O)c1cccnc1`, for which the Potency result in test [1], in [2], in test [15], in test [14], in test [3] and in [5] was “inactive” throughout. For the same molecule, the Potency result in test [7], in test [8], in test [9], in test [10], in test [17] and in [12] was “inactive” in each case. The Potency result in test [18] and in [13] was “inactive” throughout. Besides, the molecule was classed as inactive in test [6]. The max activation in [11] was -3.51%.

In the case of `CCCCCCCC#N`, the Potency entry in [1], in [2], in test [15], in test [3], in test [5] and in test [7] was “inactive” each time. For the same molecule, the Potency result in [16], in [9], in [10] and in test [13] was “inactive” in each case. Besides, the call in test [4] and in test [6] was inactive.

For the molecule `CC(C)(COC(=O)c1ccccc1)COC(=O)c1ccccc1`, the Potency result in test [1], in [2], in test [15], in test [3], in [5] and in test [7] was “inactive” each time. Besides, the Potency result in test [19], in test [8], in [9], in [10], in test [17] and in [13] was “inactive” throughout. The molecule was called inactive in test [4] and in test [6].

As for `CCOC(=O)NCCOc1ccc(Oc2ccccc2)cc1`, the Potency result in test [1], in test [2], in [3], in test [5], in test [7] and in test [8] was “inactive” throughout. Also, the Potency result in test [9] was “inactive”. Further, the molecule was called inactive in test [4] and in [6]. Also, the Potency in test [17] was 21.7 µM (active); in [13] it was 35.6 µM (active).

As for `CC(C)(C)Cl`, the Potency entry in [1], in test [20], in test [15], in test [14], in test [3] and in [5] was “inactive” each time. The Potency entry in [7], in test [19], in test [8], in test [16], in [9] and in test [10] was “inactive” in each case. For the same molecule, the Potency entry in test [13] was “inactive”. Further, the call in [4] and in [6] was inactive.
